Screening results as filed in PubChem.
GLP1R inv ag: qHTS of GLP-1 Receptor Inverse Agonists (Inhibition Mode); HEK293 GLP-1R CRE-luciferase, luminescence, 24 h; GLP-1R form is constitutively active; 410,000 compounds, 1.6% hits; Glucagon-like peptide 1 receptor (Homo sapiens), P43220; Potency, µM (series often up to 38.3 µM), hits mostly inhibitors; further: nearly all actives have a fitted effect of over 55% in size
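Seeding at 200 cells/uL, 12 h culture, 24 hr compound treatment, then luciferase reagent and a luminescence read; cells are HEK293 stably expressing a constitutively active GLP-1R plus cAMP-responsive luciferase.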
PTHR1 ag: qHTS for PTHR1 Agonists: Primary Screen; Potency, µM (top dose mostly 115 µM), most hits filed as activators; HEK293 GP2 PTHR1 cells, GloSensor cAMP luminescence, 1 h; 410,000 compounds, 0.075% hits; Parathyroid hormone/parathyroid hormone-related peptide receptor (Homo sapiens), Q03431; further: nearly all actives have a fitted effect of over 55% in size
Target sequence (Q03431 whole entry, looked up): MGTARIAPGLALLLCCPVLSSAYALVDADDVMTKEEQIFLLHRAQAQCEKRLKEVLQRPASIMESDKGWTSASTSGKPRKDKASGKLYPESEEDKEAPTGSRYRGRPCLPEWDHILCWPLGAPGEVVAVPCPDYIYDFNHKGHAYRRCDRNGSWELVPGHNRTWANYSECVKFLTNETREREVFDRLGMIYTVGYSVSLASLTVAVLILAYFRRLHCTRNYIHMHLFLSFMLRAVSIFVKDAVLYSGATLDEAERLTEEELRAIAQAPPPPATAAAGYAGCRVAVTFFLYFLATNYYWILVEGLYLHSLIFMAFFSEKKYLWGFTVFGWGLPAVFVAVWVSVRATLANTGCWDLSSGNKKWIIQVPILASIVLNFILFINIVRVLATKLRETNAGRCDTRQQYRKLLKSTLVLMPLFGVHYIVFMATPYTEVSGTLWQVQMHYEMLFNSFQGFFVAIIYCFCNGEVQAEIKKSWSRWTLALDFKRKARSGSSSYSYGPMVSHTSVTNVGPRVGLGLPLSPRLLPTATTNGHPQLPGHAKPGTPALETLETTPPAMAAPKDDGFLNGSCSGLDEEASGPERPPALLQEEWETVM
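HEK-293-derived GP2 cells expressing PTHR1 and a GloSensor cAMP reporter, 3,000/well, plated overnight, given luciferin plus IBMX (each 0.5 mM as added) for 1 h at 37 °C, then compound for 1 h at 37 °C. Luminescence was read after 15 min at room temperature.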
TRHR agonist: qHTS for Small Molecule Agonists and Allosteric Enhancers of Human TRH Receptor: Primary Screen for Agonists; AID 493084, 2011; TRHR cells, calcium flux fluo-8, FDSS agonist mode; Thyrotropin-releasing hormone receptor (Homo sapiens), P34981; activation, % at 2 µM; 360,000 compounds, 0.18% hits; in the data active means activation above about 30%
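Steps: seed TRHR cells overnight; add fluo-8 no-wash Ca dye, RT 30 min–1.5 h; record 10 s baseline; pin-transfer compounds; monitor fluorescence 1 cycle/s for the agonist window. Calcium increases flag candidate agonists.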
GLP1R cytotox: qHTS of GLP-1 Receptor Inverse Agonists: Cytotox Screen. AID 624418, 2012. Potency, µM (highest dose often 38.3 µM), usual class: inhibitors. HEK293 cAMP-luciferase reporter cells, luminescence, 24 h. 410,000 compounds, 0.13% hits;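 further: loss of luciferase light is scored as toxicity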
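Step one: seed cells (200 cells/uL, DMEM with 10% Nu serum, 1% pen-strep). Step two: 12-hour incubation at 37 deg C. Step three: pin 23 nL compound, incubate 24 hr. Step four: add luciferase reagent, read luminescence 12 min later.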
TRHR PAM: qHTS for Small Molecule Agonists and Allosteric Enhancers of Human TRH Receptor: Primary Screen for Enhancers; TRHR cells, fluo-8 calcium fluorescence, EC20 TRH enhancement; 360,000 compounds, 0.66% hits; Thyrotropin-releasing hormone receptor (Homo sapiens), P34981; enhancement, % at 2 µM; AID 493056, 2011; in the data active means enhancement above about 30%
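TRHR-expressing cells loaded with fluo-8 calcium dye were read kinetically (ex 480/em 530) during compound addition, then stimulated with an EC20 of TRH (10 nM final). Enhancement of the Gq-mediated intracellular calcium response was scored.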
GLP-1R agonist: qHTS of GLP-1 Receptor Agonists. Glucagon-like peptide 1 receptor (Homo sapiens), P43220. HEK293 GLP-1R CRE-luciferase, luminescence, 4-6 h; cells express a hypersensitive GLP-1R form. Potency, µM (highest dose often 45.6 µM), usual class: activators. 380,000 compounds, 0.007% hits. AID 624172, 2012
Each line names hits and unclear results; the compound was inactive in the other large screens. Compounds with a hit are over-represented: about 2.4% of the library has one in this group of screens. Unless noted, the call rests on the fitted dose curve; in most records, active means well fitted curve in the direction sought with a large enough effect; inconclusive means small, poorly fitted or top-dose-only effect, or another doubt; inactive means no such curve, though single readings can be large; an effect the other way counts as inactive or inconclusive.

Cc1ccsc1/C=N\NC(=O)c1n[nH]c2c1CCC2	GLP1R inv ag 2.82µM, GLP1R cytotox inconclusive
CC(C)(C)c1csc(NC(=O)c2ccc(Br)o2)n1	GLP1R inv ag 10µM
CCOP(=O)(OCC)C(NC(=O)Nc1cccc(Cl)c1)c1ccccc1 (stereo not given)	GLP1R inv ag 7.9µM
Cc1ccccc1C(=O)Nc1nnc(S(=O)(=O)N(C)Cc2ccc(Cl)cc2)s1	TRHR PAM 43 (no result: GLP-1R agonist)
COc1cccc(CC(=O)NC2CCCN(Cc3ccc(Cl)cc3)C2)c1 (stereo not given)	GLP1R inv ag inconclusive
CC(C)CNC1=C(C(=S)Nc2ccccc2)C(=O)CC(C)(C)C1	GLP1R inv ag 4µM
COCCNC(=O)CCc1nnc2ccc(N3CCC(C)CC3)nn12	TRHR PAM 31
COc1ccc(OC)c(NC(=O)c2cc3n(n2)C(C(F)(F)F)CC(c2ccc4c(c2)OCO4)N3)c1 (stereo not given)	none
O=C(c1ccco1)N(Cc1ccc(Cl)cc1)Cc1ccco1	GLP1R inv ag inconclusive
O=S(=O)(/C(=C/c1ccc(C(F)(F)F)cc1)c1nc2ccccc2[nH]1)c1ccccc1	GLP1R inv ag 1.8µM, GLP1R cytotox 7.9µM
CS(=O)(=O)N1CCN(c2ccc(NC(=O)c3ccc(-c4ccc(Cl)cc4)o3)cc2)CC1	none
Cc1cc(C)cc(-n2nnc(C(=O)NCc3ccc4c(c3)OCO4)c2N)c1	PTHR1 ag inconclusive
COc1ccc(N(CC(=O)Nc2c(C)n(C)n(-c3ccccc3)c2=O)S(=O)(=O)c2ccc(C)cc2)cc1	GLP1R inv ag inconclusive, TRHR PAM 30.5
COc1ccc(NC(=O)Cn2nnc(C(=O)NCc3cccs3)c2N)c(OC)c1	GLP1R cytotox inconclusive
COc1ccc([C@@H]2[C@@H]3C(=O)N(C(C)(C)C)C(=O)[C@@H]3[C@]3(Cc4ccc(Cl)cc4)C(=O)N(c4ccc(Br)cc4)C(=O)N23)cc1	GLP1R inv ag 10µM
O=C(Nc1ccccc1OCc1ccccc1)c1ccccc1Br	GLP1R inv ag 10µM
Cc1cccc(CS(=O)(=O)c2ncc(Cl)c(C(=O)NCc3ccc4c(c3)OCO4)n2)c1	GLP1R inv ag 8.9µM
O=C1CCN(Cc2ccco2)C(=S)N1	none (no result: TRHR agonist, TRHR PAM)
Cc1cc(C)c(CN2CCN(C(=O)Cn3cnc4c(NCc5ccccc5)ncnc43)CC2)c(C)c1	GLP1R inv ag 8.91µM (no result: TRHR agonist, TRHR PAM)
CCOC(=O)c1c(NC(=O)CNC2CCCCC2)sc(C)c1C	GLP1R inv ag 4µM
COc1ccc(S(=O)(=O)N2CCCC(C(=O)NCC3CCCO3)C2)cc1Cl (stereo not given)	none
CC(C)Cc1nc(N2CCN(C(=O)c3ccco3)CC2)c(C#N)c2c1CCCC2	GLP1R inv ag 8.91µM
O=C(CSc1nc(-c2ccccc2)cc(C(F)(F)F)n1)c1cccc([N+](=O)[O-])c1	GLP1R inv ag inconclusive
COc1ccc(S(=O)(=O)N2CCCCC2)cc1NCC(=O)Nc1ccc(C)cc1	GLP1R inv ag 8.91µM
CNc1cc(F)nc(F)n1	none
FC(F)(F)c1cc(CCN2CCNC[C@@H]2CC2CCCCC2)cc(C(F)(F)F)c1	none (no result: TRHR agonist, TRHR PAM)
Cc1ccc(NC(=O)c2c(-c3ccccc3Cl)noc2C)nc1	none
CN(Cc1ccccc1)S(=O)(=O)c1ccc(Cl)c(C(=O)N2CCC2)c1	none
COc1cc(CN2CCN(c3cccc(Cl)c3)CC2)cc(OC)c1OC	GLP1R inv ag 5.01µM, GLP1R cytotox inconclusive
O=C(COc1ccccc1F)Nc1ccc2nc(SCCOc3ccccc3)sc2c1	none (no result: GLP-1R agonist)
COCCCNC(=O)c1ccc(-n2c(-c3ccccc3)cc3c2CCC(C)C3)cc1 (stereo not given)	GLP1R inv ag 10µM, PTHR1 ag inconclusive (no result: GLP-1R agonist)
Cc1ccc(C)c(OCCC(=O)NCCc2ccc(Cl)cc2)c1	GLP1R inv ag 10µM
CC(C)C[C@H]1CNC(=S)N1CC1CCN(CC2CCCC2)CC1	none (no result: TRHR agonist, TRHR PAM)
